Source: PubChem
Most compounds without a hit are left out; they make up all but 19% or so of the library.
TDP1 cell CPT = qHTS for Inhibitors of human tyrosyl-DNA phosphodiesterase 1 (TDP1): qHTS in cells in presence of CPT; chicken DT40 Tdp1-/-;hTDP1 cells + 20 nM CPT, ATP luminescence, 48 h; Potency, µM (highest dose often 46.2 µM), hits mostly inhibitors; 12% of 420,000 active; AID 686979, 2013; also: nearly all actives have a fitted effect of over 55% in size
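Chicken DT40 Tdp1-/- cells stably complemented with human TDP1 were seeded at 400 cells/well in medium containing 20 nM camptothecin, exposed to pin-transferred compounds, and grown at 37 °C for at least 48 hr. Viability was read as ATP luminescence.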
HT1080 IDH1KD tx = qHTS for induction of synthetic lethality in tumor cells producing 2HG: qHTS for the HT-1080-IDH1KD cell line. HT-1080 IDH1 knockdown viability, ATP luminescence, 48 h. Potency, µM (highest dose often 46.1 µM), actives largely listed as cytotoxic. 2% of 360,000 active. AID 686971, 2013
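In this qHTS, HT-1080 cells depleted of IDH1 are exposed for 48 h at 37 °C to compound titrations. Toxicity is scored from CellTiter-Glo luminescence, with DMSO as full viability and medium alone as none.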
KB-3-1 tox = qHTS assay for MDR1-selective chemotherapeutics: Primary screen using the parental adenocarcinoma cell KB-3-1. AID 1347075, 2019. KB-3-1 viability, CellTiter-Glo ATP luminescence, 72 h. 1.4% of 400,000 active. Potency, µM (highest dose often 46.1 µM), hits mostly cytotoxic; also: nearly all actives have a fitted effect of over 60% in size
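Parental KB-3-1 adenocarcinoma cells in phenol-red-free DMEM with 10% FBS were pin-treated with compounds at several concentrations, incubated 72 h at 37 °C, and viability read by CellTiter-Glo luminescence; concentration-effect curves were fitted after normalization.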
TDP1 cell noCPT = qHTS for Inhibitors of human tyrosyl-DNA phosphodiesterase 1 (TDP1): qHTS in cells in absence of CPT. AID 686978, 2013. Potency, µM (series often up to 46.2 µM), usual class: inhibitors. DT40 Tdp1-/- hTDP1 cells, no CPT, ATP luminescence, 48 h. 15% of 420,000 active; also: nearly all actives have a fitted effect of over 55% in size
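Chicken DT40 Tdp1-/- cells stably complemented with human TDP1 were seeded at 400 cells/well with DMSO in place of 20 nM camptothecin. After compound pinning, cells grew at least 48 hr at 37 °C; viability read by CellTiter-Glo luminescence.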
HT1080-NT tox = qHTS for induction of synthetic lethality in tumor cells producing 2HG: qHTS for the HT-1080-NT fibrosarcoma cell line; HT-1080-NT fibrosarcoma viability, CellTiter-Glo ATP luminescence, 48 h; Potency, µM (doses to about 46.1 µM), hits mostly cytotoxic; 1.6% of 360,000 active;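 also: NT is the 2HG producing partner of a matched IDH1 knockdown line; nearly all actives have a fitted effect of over 55% in size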
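Luminescent CellTiter-Glo readout after 48 hours of compound exposure at 37 degrees C defined viability of HT-1080-NT cells. Activity was normalized to DMSO wells and cell-free media wells; concentration-response curves were fitted and assigned curve classes.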
KB-V1 cytotox = qHTS assay for MDR1-selective chemotherapeutics: Primary screen using the drug-selected MDR subline cells KB-V1; 3.4% of 400,000 active; AID 1347076, 2019; Potency, µM (top dose mostly 46.1 µM), most hits filed as cytotoxic; KB-V1 MDR cells viability, CellTiter-Glo, 72 h; also: nearly all actives have a fitted effect of over 60% in size
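Cytotoxicity toward P-gp-expressing KB-V1 cells was determined as loss of CellTiter-Glo luminescence after 72 h at 37 degrees C. Compounds were tested in quantitative HTS format across a concentration range, with curves fitted to normalized data.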
Of the large screens only hits and unclear results are named; the others gave an inactive call. Calls follow the shape of the dose curve; as a rule, active = well fitted curve in the direction sought with a large enough effect; inconclusive = small, poorly fitted or top-dose-only effect, or another doubt; inactive = no such curve, though single readings can be large; an effect the other way counts as inactive or inconclusive.

CCc1nnc(NC(=O)c2ccc3ncsc3c2)s1	none
O=C(CSc1nc2ccccc2n1Cc1cccc(F)c1)N1CCN(c2ccc(F)cc2)CC1	TDP1 cell CPT inconclusive, TDP1 cell noCPT inconclusive (no result: HT1080 IDH1KD tx, HT1080-NT tox)
CCOC(=O)CSc1nc2sc3c(c2c(=O)n1-c1ccccc1)CCN(C(C)C)C3	HT1080 IDH1KD tx inconclusive, TDP1 cell noCPT inconclusive, HT1080-NT tox inconclusive
Cc1cc(Nc2cccc(Br)c2)c2ccccc2n1	TDP1 cell CPT 5.8µM, HT1080 IDH1KD tx inconclusive, TDP1 cell noCPT 10µM, HT1080-NT tox inconclusive, KB-V1 cytotox inconclusive
CC(=O)c1cccc(NC(=O)CSc2nnc3ccc(-c4ccc(Br)cc4)nn23)c1	none (no result: HT1080 IDH1KD tx, KB-3-1 tox, HT1080-NT tox, KB-V1 cytotox)
Cc1ccc2cc(C3CC(c4ccco4)=NN3C(=O)CCC(=O)O)c(Cl)nc2c1 (stereo not drawn)	TDP1 cell CPT inconclusive, TDP1 cell noCPT 16.4µM
O=C(Cn1cc(C(=O)c2ccco2)c2ccccc21)NC1CCCC1	none
CCc1nnc(NC(=O)CCC(=O)N2CCN(Cc3ccccc3)CC2)s1	none
Cc1ccccc1CNC(=O)CCSCc1cnn(-c2ccccc2)c1-n1cccc1	TDP1 cell CPT inconclusive, TDP1 cell noCPT 16µM (no result: HT1080 IDH1KD tx, KB-3-1 tox, HT1080-NT tox, KB-V1 cytotox)
Cc1ccc(Cl)c(OCC(=O)NCC(c2cccs2)N2CCOCC2)c1 (stereo not drawn)	TDP1 cell CPT 26µM, KB-3-1 tox inconclusive, TDP1 cell noCPT inconclusive
CC(=O)N1CCN(S(=O)(=O)c2cccc(C(=O)OCc3cccc(F)c3)c2)CC1	TDP1 cell CPT inconclusive, TDP1 cell noCPT 23.1µM, KB-V1 cytotox 18.4µM
COc1cc(-c2nc(CN3CCN(C(=O)c4ccco4)CC3)c(C)o2)ccc1F	KB-3-1 tox inconclusive
O=c1c(Cl)c(Nc2cccc(Cl)c2)cnn1-c1nc2ccccc2s1	KB-3-1 tox inconclusive, TDP1 cell noCPT inconclusive
Cc1nnc2sc(-c3cccc4ccccc34)nn12	KB-3-1 tox 7.3µM, KB-V1 cytotox 5.2µM
Cc1nc(C)n(CC(=O)NCC2Cc3cc(-c4cccc(OC(F)(F)F)c4)ccc3O2)n1 (stereo not drawn)	TDP1 cell noCPT 0.018µM (no result: HT1080 IDH1KD tx, KB-3-1 tox, HT1080-NT tox, KB-V1 cytotox)
Cc1cc(C)n(-c2nc(C)nc(NCc3ccccc3)n2)n1	TDP1 cell CPT 25.9µM, KB-3-1 tox inconclusive, TDP1 cell noCPT 18.4µM, KB-V1 cytotox inconclusive
CC1(C)C(=O)C2(CCCCC2)C(=O)OC1c1cccn1-c1ccc([N+](=O)[O-])cc1 (stereo not drawn)	TDP1 cell CPT inconclusive, TDP1 cell noCPT inconclusive
Cc1ccc(OCCNC(=O)c2cccc(S(=O)(=O)NCc3ccccc3)c2)cc1	TDP1 cell CPT 4.1µM, HT1080 IDH1KD tx 7.3µM, KB-3-1 tox 4.6µM, TDP1 cell noCPT 4.6µM, HT1080-NT tox inconclusive, KB-V1 cytotox 8.2µM
COC(=O)C(NC(=O)CCc1c(C)nc2c(-c3ccccc3)c(C)nn2c1C)C(C)C (stereo not drawn)	TDP1 cell CPT inconclusive, TDP1 cell noCPT 26µM (no result: HT1080 IDH1KD tx, HT1080-NT tox)
CC(C)Cn1c(N)c(C(=O)COC(=O)c2cc(F)cc(F)c2)c(=O)n(C)c1=O	TDP1 cell noCPT inconclusive
CC[N+](CC)(CC)c1ccc(/C=C/c2ccnc3ccccc23)cc1	TDP1 cell CPT 0.4µM, KB-3-1 tox 0.58µM, TDP1 cell noCPT 0.32µM, KB-V1 cytotox inconclusive (no result: HT1080 IDH1KD tx, HT1080-NT tox)
CCOC(=O)C1CCCN(C(=O)c2cc(S(=O)(=O)N3CCCCC3)ccc2Cl)C1 (stereo not drawn)	TDP1 cell CPT 21µM, TDP1 cell noCPT 21µM
CC(=O)Nc1cc(-c2cccc(F)c2)cn2c(-c3ccccc3)cnc12	TDP1 cell CPT 18µM, TDP1 cell noCPT inconclusive
